± gives the standard deviation of the averaged measurements.

This note sets out measurements from the supplement of paper PMC6992640.

For assay [1], the system named is HCI01 (cells of a triple-negative basal-like breast cancer xenograft). Briefly: cell viability (% of vehicle); higher = less cytotoxic. Conditions: 10 µM; 72 h.
A further assay deals with HCI09 (cells of a triple-negative luminal androgen receptor type breast cancer xenograft). Described as above. Conditions: 10 µM; 72 h.
The next assay deals with HCI16 (cells of a triple-negative basal-like breast cancer xenograft). The assay is described as above. As to conditions: 10 µM; 72 h.
The test system of another assay is HCI03 (cells of an ER-positive luminal breast cancer xenograft). The description is as above. As to conditions: 10 µM; 72 h.
Another assay relates to HCI11 (cells of an ER-positive luminal breast cancer xenograft). Described as above. As to conditions: 10 µM; 72 h.
The next assay deals with HCI13 (cells of an ER-positive luminal breast cancer xenograft). The description is as above. As to conditions: 10 µM; 72 h.
Assay [2] concerns UCD52 (cells of a triple-negative basal-like breast cancer xenograft). The assay is described as above. As to conditions: 10 µM; 72 h.
The next assay deals with WHIM2 (cells of a triple-negative basal-like breast cancer xenograft). The description is as above. Conditions: 10 µM; 72 h.
The next assay has as its system WHIM30 (cells of a triple-negative basal-like breast cancer xenograft). Described as above. Conditions: 10 µM; 72 h.
Assay [3] concerns HCI01. Put plainly: cell viability of combination (% of vehicle); higher = less cytotoxic. Conditions: 1 µM; 72 h; partner dose: 10 nM. How it is done: (§1)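 PDX cells were treated for 72 h with each drug at 1 µM plus carfilzomib (10 nM; 100 nM for WHIM2). Luciferase viability is expressed as percent of vehicle.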
Assay [4] relates to UCD52. The assay is described as above. Conditions: 1 µM; 72 h; partner dose: 10 nM. How it is done:
as §1

In the case of `COc1ccc(-c2cc(=O)c3c(O)cc(O)cc3o2)cc1O` [Diosmetin], the cell viability worked out at 169 ± 46 with HCI01 [1], 170 ± 120 in the assay on HCI09 and 181 in the assay with HCI16.

For `CC[C@]1(O)C[C@H]2CN(CCc3c([nH]c4ccccc34)[C@@](C(=O)OC)(c3cc4c(cc3OC)N(C=O)[C@H]3[C@@](O)(C(=O)OC)C(OC(C)=O)[C@]5(CC)C=CCN6CC[C@]43C65)C2)C1.O=S(=O)(O)O` (some centres not stated) [Vincristine], the cell viability with HCI03 came out at 111; in the assay with HCI09, 91.3 ± 26; in the assay with HCI11, 112; in the assay on HCI13 it was 42.2 ± 2.8; in the assay with HCI16, 200; with UCD52 [2], 85.1 ± 13. Moreover, the cell viability was determined as 90.5 ± 12 in the assay with WHIM2 and 153 ± 16 in the assay on WHIM30.

For `CCN(CC)CCOc1ccc(C(=C(Cl)c2ccccc2)c2ccccc2)cc1.O=C(O)CC(O)(CC(=O)O)C(=O)O` [Clomiphene citrate], the cell viability stood at 51.5 in the assay with HCI03; 34.9 ± 3.9 in the assay with HCI09; 95.8 in the assay with HCI11; 39.3 ± 1.4 in the assay with HCI13; 134 in the assay on HCI16; 62.5 ± 0.63 in the assay with UCD52 [2]. Moreover, the cell viability in the assay on WHIM2 was found to be 35.1 ± 12; in the assay with WHIM30, 146 ± 15.

As for `Cc1cc(-n2c(=O)[nH]c(=O)n(C)c2=O)ccc1Oc1ccc(SC(F)(F)F)cc1` [Toltrazuril] + CC(C)C[C@H](NC(=O)[C@H](CCc1ccccc1)NC(=O)CN1CCOCC1)C(=O)N[C@@H](Cc1ccccc1)C(=O)N[C@@H](CC(C)C)C(=O)[C@@]1(C)CO1 [Carfilzomib], the entries for the “cell viability of combination” value in the assay with HCI01 [3] and in the assay on UCD52 [4] were 76.4 and 61, respectively.

As to `CNC(=O)c1ccccc1Sc1ccc2c(C=Cc3ccccn3)n[nH]c2c1`, the values for the cell viability in the assay with HCI11, in the assay with HCI16 and with UCD52 [2] were 158, 150 and 191 ± 4.7, respectively.

In the case of `CCOc1cc2ncc(C#N)c(Nc3ccc(OCc4ccccn4)c(Cl)c3)c2cc1NC(=O)C=CCN(C)C` [Neratinib (HKI-272)] + CC(C)C[C@H](NC(=O)[C@H](CCc1ccccc1)NC(=O)CN1CCOCC1)C(=O)N[C@@H](Cc1ccccc1)C(=O)N[C@@H](CC(C)C)C(=O)[C@@]1(C)CO1 [Carfilzomib], the “cell viability of combination” value in the assay with HCI01 [3] is 87.8; in the assay on UCD52 [4], 48.7.

As to `O=C(C=Cn1cnc(-c2cc(C(F)(F)F)cc(C(F)(F)F)c2)n1)NNc1cnccn1` + CC(C)C[C@H](NC(=O)[C@H](CCc1ccccc1)NC(=O)CN1CCOCC1)C(=O)N[C@@H](Cc1ccccc1)C(=O)N[C@@H](CC(C)C)C(=O)[C@@]1(C)CO1 [Carfilzomib], the “cell viability of combination” value turned out to be 57.3 in the assay with HCI01 [3] and 40.1 with UCD52 [4].

Consider `CC(O)=C(C#N)C(=O)Nc1ccc(C(F)(F)F)cc1` [Teriflunomide], for which the results for the cell viability in the assay on HCI11, in the assay with HCI13 and with HCI16 were 162, 196 ± 48 and 200, respectively.

Regarding `CC1(COc2ccc3c(c2)ncn3-c2ccc3cccc(N4CCC(N)CC4)c3n2)COC1` + CC(C)C[C@H](NC(=O)[C@H](CCc1ccccc1)NC(=O)CN1CCOCC1)C(=O)N[C@@H](Cc1ccccc1)C(=O)N[C@@H](CC(C)C)C(=O)[C@@]1(C)CO1 [Carfilzomib], the figures for the “cell viability of combination” value in the assay on HCI01 [3] and in the assay with UCD52 [4] were 102 and 135, respectively.

As for `CC(C)CC(NC(=O)C(NC(=O)c1cccc(-c2ccccc2)n1)C(C)O)B(O)O` (configuration not stated) + CC(C)C[C@H](NC(=O)[C@H](CCc1ccccc1)NC(=O)CN1CCOCC1)C(=O)N[C@@H](Cc1ccccc1)C(=O)N[C@@H](CC(C)C)C(=O)[C@@]1(C)CO1 [Carfilzomib], the results for the “cell viability of combination” value in the assay with HCI01 [3] and in the assay on UCD52 [4] were 42.4 and 20.1, respectively.

`Cc1oncc1C(=O)Nc1ccc(C(F)(F)F)cc1` [Leflunomide] showed a cell viability in the assay on HCI11 of 194.

For the compound `Cl.Fc1ccc(C2CCNCC2COc2ccc3c(c2)OCO3)cc1` (configuration not stated) [Paroxetine HCl] + CC(C)C[C@H](NC(=O)[C@H](CCc1ccccc1)NC(=O)CN1CCOCC1)C(=O)N[C@@H](Cc1ccccc1)C(=O)N[C@@H](CC(C)C)C(=O)[C@@]1(C)CO1 [Carfilzomib], the “cell viability of combination” value in the assay on HCI01 [3] came to 90.8; in the assay with UCD52 [4] it was 54.7.

Consider `CC(=O)Oc1ccccc1C(=O)Nc1ncc([N+](=O)[O-])s1` [Nitazoxanide], for which the cell viability in the assay with HCI09 is 161 ± 140; with HCI11 it was 168; in the assay on HCI16 it was 128; in the assay on UCD52 [2], 154 ± 8.6.

Consider `CC(=Cc1ccccc1)C=C1SC(=S)N(CC(=O)O)C1=O` [Epalrestat], for which the cell viability stood at 112 in the assay on HCI03; 96.4 in the assay with HCI11; 170 ± 10 in the assay on HCI13; 102 in the assay on HCI16; 102 ± 11 in the assay with UCD52 [2]; 134 ± 29 in the assay with WHIM30.

Consider `COC(=O)NC(C(=O)NC(Cc1ccccc1)C(O)CN(Cc1ccc(-c2ccccn2)cc1)NC(=O)C(NC(=O)OC)C(C)(C)C)C(C)(C)C` (configuration not stated) [Atazanavir] + CC(C)C[C@H](NC(=O)[C@H](CCc1ccccc1)NC(=O)CN1CCOCC1)C(=O)N[C@@H](Cc1ccccc1)C(=O)N[C@@H](CC(C)C)C(=O)[C@@]1(C)CO1 [Carfilzomib], for which the “cell viability of combination” value in the assay on HCI01 [3] was determined as 79.8; with UCD52 [4] it was 63.2.

`C1=C\COCc2cc(ccc2OCCN2CCCC2)Nc2nccc(n2)-c2cccc(c2)COC/1` [Pacritinib] + CC(C)C[C@H](NC(=O)[C@H](CCc1ccccc1)NC(=O)CN1CCOCC1)C(=O)N[C@@H](Cc1ccccc1)C(=O)N[C@@H](CC(C)C)C(=O)[C@@]1(C)CO1 [Carfilzomib]: the “cell viability of combination” value was found to be 58.2 in the assay on HCI01 [3] and 57.9 in the assay with UCD52 [4].

With `C=CC(=O)Nc1cc(Nc2nccc(-c3cn(C)c4ccccc34)n2)c(OC)cc1N(C)CCN(C)C` + CC(C)C[C@H](NC(=O)[C@H](CCc1ccccc1)NC(=O)CN1CCOCC1)C(=O)N[C@@H](Cc1ccccc1)C(=O)N[C@@H](CC(C)C)C(=O)[C@@]1(C)CO1 [Carfilzomib], the entries for the “cell viability of combination” value in the assay with HCI01 [3] and in the assay with UCD52 [4] were 59.8 and 53.7, respectively.

Regarding `CCCCc1nc2cc(C=CC(=O)NO)ccc2n1CCN(CC)CC` [Pracinostat (SB939)], the cell viability in the assay with HCI09 was found to be 56.2 ± 49; in the assay on HCI11, 6.31; with HCI13 it was 88.1 ± 21; with WHIM2, 64.9 ± 4.9.

In the case of `Cn1nnc(-c2ccc(-c3ccc(N4CC(CO)OC4=O)cc3F)cn2)n1` (configuration not stated) [Tedizolid], the cell viability in the assay on HCI11 came out at 107; in the assay on HCI16, 170; in the assay with WHIM2, 157 ± 57.

In the case of `COCCn1c2c([n+](Cc3cnccn3)c1C)C(=O)c1ccccc1C2=O.[Br-]` + CC(C)C[C@H](NC(=O)[C@H](CCc1ccccc1)NC(=O)CN1CCOCC1)C(=O)N[C@@H](Cc1ccccc1)C(=O)N[C@@H](CC(C)C)C(=O)[C@@]1(C)CO1 [Carfilzomib], the results for the “cell viability of combination” value with HCI01 [3] and in the assay with UCD52 [4] were 25.5 and 17.4, respectively.

Regarding `Cc1nc(NC(=O)N2CCCC2C(N)=O)sc1-c1ccnc(C(C)(C)C(F)(F)F)c1` (configuration not stated) + CC(C)C[C@H](NC(=O)[C@H](CCc1ccccc1)NC(=O)CN1CCOCC1)C(=O)N[C@@H](Cc1ccccc1)C(=O)N[C@@H](CC(C)C)C(=O)[C@@]1(C)CO1 [Carfilzomib], the entries for the “cell viability of combination” value with HCI01 [3] and in the assay with UCD52 [4] were 62.6 and 42.3, respectively.

With `COC(=O)c1ccc2c(c1)NC(=O)C2=C(Nc1ccc(N(C)C(=O)CN2CCN(C)CC2)cc1)c1ccccc1` [Nintedanib (BIBF 1120)] + CC(C)C[C@H](NC(=O)[C@H](CCc1ccccc1)NC(=O)CN1CCOCC1)C(=O)N[C@@H](Cc1ccccc1)C(=O)N[C@@H](CC(C)C)C(=O)[C@@]1(C)CO1 [Carfilzomib], the figures for the “cell viability of combination” value in the assay with HCI01 [3] and in the assay with UCD52 [4] were 76.4 and 37.5, respectively.
